Data on seven compounds can be found in PubChem BioAssay (NCATS).

Records with an inconclusive call do not appear. Where a call stands in place of a potency, no number is given. Activity calls are given as the source filed them. Calls follow the shape of the dose curve; as a rule, active = well fitted inhibition curve with a large enough effect; inconclusive = small, poorly fitted or top-dose-only effect; inactive = flat fitted curve, though single readings scatter.

The assay has as its system CRL-7250. As to the kind of experiment: qHTS assay to identify novel small-molecules to repurpose for Merkel cell carcinoma treatment (AID 1296009). Also: nearly all actives have a fitted effect of over 60% in size. Particulars: MCC and control cell lines, CellTiter-Glo viability, 72 h; series mostly up to 92 µM. In outline: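 Luminescence from CellTiter-Glo, read 10 min after addition at room temperature, reported viability following a 72 hr, 37 degree celsius treatment with NPC or MIPE compounds in titration; values normalized to plate controls.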
(qHTS replaces the single test concentration by a dilution series.)
Consider `CN(C)c1ccc(C2O[C@@H](c3ccccc3)C[C@H](c3ccccc3)O2)cc1` (some centres not stated), for which the Potency entry is “inactive”.
Consider `CC(=O)N[C@@H](CCCCN)C(=O)N(C)[C@@H](CC(C)C)C(=O)N[C@H](C(=O)N(C)[C@@H](Cc1ccccc1)C(=O)N[C@H](Cc1ccccc1)C(N)=O)C(C)C`, for which the outcome was “inactive [at 4.96 µM]”.
Regarding `O=C(/C=C/c1ccccc1)OCC1=CC[C@@H]2C(C(=O)O)=CO[C@@H](O[C@@H]3O[C@H](CO)[C@@H](O)[C@H](O)[C@H]3O)[C@H]12`, the Potency entry was “inactive”.
The same measure, in the same setting: in the case of `C[C@@H]1C[C@@H](O)[C@@]2(CO)C(CO)=CCC[C@@H]2[C@@]12C[C@@H](c1ccoc1)OC2=O` it was “inactive”.
Regarding `NC[C@@H]1O[C@@H](O[C@@H]2[C@@H](O[C@@H]3O[C@H](CO)[C@@H](O)[C@H]3O)[C@H](O)[C@@H](N)C[C@H]2N)[C@@H](N)[C@H](O)[C@H]1O`, the outcome is “inactive [at 9.27 µM]”.
For `C=C(C)[C@@H]1CC[C@]2(C)CC[C@]3(C)C(CCC4[C@@]5(C)CC[C@H](O)C(C)(C)C5CC[C@]43C)C12` (some centres not stated), the Potency result is “inactive”.
Still for that read-out and setting: under `Cn1c2ccc(F)cc2c2c(C(=O)N3CCCC3)cn(-c3ccccc3)c(=O)c21` stands “inactive”.
